Rtt109 Vps75 – C. albicans Rtt109 histone acetyltransferase inhibition; inhibition, % at 34.9 µM; purified Rtt109/Vps75, ThioGlo CoA-SH fluorescence, 4 h; hit rate 0.16% among 330,000; Q5AAJ8;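 active = inhibition of at least 50% in every replicate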
TLR9-MyD88 block – blocks human TLR9 binding to MyD88 | Q9NR96+Q99836 | CHO BLA complementation TLR9-MyD88, CCF4 FRET ratio | inhibition, % at 4.98 µM | hit rate 0.21% among 340,000 | AID 504734;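 active = inhibition above the mean over all tested compounds plus 3 SD, cut at about 21% in these data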
LANA-H2B inh – blocks KSHV LANA binding to histone H2A/H2B; inhibition, % (test concentration not listed); Q9QR71; hit rate 0.6% among 320,000; AID 2629; cell-free LANA-H2A/H2B peptide, fluorescence polarization; in the data active = inhibition mostly above about 10%, no sharp cut-off; inactive = mostly below about 6.7%
NOD2 RIPK2 PPI – inhibitors of human NOD2-RIPK2 interaction; AID 624267; CHO BLA complementation NOD2-RIPK2, CCF4 ratio; hit rate 0.38% among 360,000; inhibition, % at 4.98 µM; O43353; in the data active = inhibition above about 21%
Target sequence (O43353 whole entry, looked up): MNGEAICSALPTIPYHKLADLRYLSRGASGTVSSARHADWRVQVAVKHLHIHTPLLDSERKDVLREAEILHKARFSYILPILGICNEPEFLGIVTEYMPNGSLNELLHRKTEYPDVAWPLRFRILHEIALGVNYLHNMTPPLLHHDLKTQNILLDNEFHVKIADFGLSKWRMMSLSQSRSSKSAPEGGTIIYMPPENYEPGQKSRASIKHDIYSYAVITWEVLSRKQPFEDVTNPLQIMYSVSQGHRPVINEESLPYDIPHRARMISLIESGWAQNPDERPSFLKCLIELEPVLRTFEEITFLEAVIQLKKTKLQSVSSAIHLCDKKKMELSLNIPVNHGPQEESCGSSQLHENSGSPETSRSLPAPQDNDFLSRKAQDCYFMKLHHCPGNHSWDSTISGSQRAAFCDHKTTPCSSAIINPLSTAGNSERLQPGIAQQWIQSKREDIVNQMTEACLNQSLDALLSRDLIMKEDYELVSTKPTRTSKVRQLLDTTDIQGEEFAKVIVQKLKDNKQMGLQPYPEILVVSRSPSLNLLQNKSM
TLR4 MyD88 comp – blocks binding of human TLR4 to MyD88. HeLa CL3-4 TLR4/MyD88 BLA complementation, FRET ratio. inhibition, % at 8.4 µM. hit rate 0.18% among 200,000. AID 861; in the data active = inhibition above about 25%
HTR2A ag – activates the mouse 5-HT2A serotonin receptor. P35363. CHO-K1 mHTR2A beta-arrestin complementation, luminescence; percent of 30 µM serotonin response. activation, % at 7.6 µM. hit rate 0.66% among 360,000. AID 624169;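 active = activation above a run cutoff, the mean activation of all tested compounds plus 3 SD, cut at about 14% in these data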
MOR ag counter – activates human mu opioid receptor in HTR2A counterscreen; U2OS OPRM1 beta-arrestin PathHunter, luminescence; DMSO 0%, DAMGO 9.3 µM 100%; AID 624380; activation, % at 9.3 µM; hit rate 5.3% among 2,300; shares compounds with HTR2A ag;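 active = mean activation above the mean of DMSO-only wells plus 3 SD, cut at about 0.5% in these data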
m5-HT2A ag conf – confirmation of mouse HTR2A serotonin receptor agonists. shares compounds with HTR2A ag. CHO-K1 PathHunter beta-arrestin recruitment, luminescence; DMSO 0%, 30 µM serotonin 100%. activation, % at 7.6 µM. hit rate 19% among 2,300;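 active = mean activation across triplicates above the hit threshold derived in the original primary screen, cut at about 15% in these data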
Each line names hits and unclear results; the compound was inactive in the other large screens (follow-up assays come after a bar, where shown); ! = a repeat was not active. Shown are actives, neighbours in structure and some others; about 1.8% of the full set was active somewhere.

CN1C(C(=O)NCc2cccc(Br)c2)CC2Cn3c(nc4cc(Cl)c(Cl)cc43)C21 (stereo unspecified)	none (no result: TLR4 MyD88 comp)
CCOC(=O)CSc1ccc(S(=O)(=O)N(CC)CC)cc1[N+](=O)[O-]	HTR2A ag 17 | MOR ag counter inactive | m5-HT2A ag conf inactive
Cc1[nH]c(=O)[nH]c(=O)c1S(=O)(=O)N1CCCC(C(=O)N2CCC(Cc3ccccc3)CC2)C1 (stereo unspecified)	HTR2A ag 19.3 | MOR ag counter inactive | m5-HT2A ag conf inactive
C=CCn1c(SCC(=O)NC2CCCCC2)nnc1-c1ccccn1	HTR2A ag 14 (no result: TLR4 MyD88 comp) | MOR ag counter inactive | m5-HT2A ag conf inactive
CCc1cccc(C)c1NC(=O)COC(=O)c1c2c(nc3ccccc13)/C(=C\c1cccs1)CCC2	none
CC(CCc1ccccc1)NC(=O)c1ccccc1Cl (stereo unspecified)	HTR2A ag 24 (no result: TLR4 MyD88 comp) | MOR ag counter inactive | m5-HT2A ag conf inactive
C=C(C)c1cccc(C(C)(C)NC(=O)N2CCC(C)CC2)c1	HTR2A ag 18.9 | MOR ag counter inactive | m5-HT2A ag conf inactive
CCOC(=O)C1(C)CCN1C(=O)c1ccc(SC(F)(F)F)cc1 (stereo unspecified)	HTR2A ag 16 (no result: Rtt109 Vps75, TLR9-MyD88 block, LANA-H2B inh, TLR4 MyD88 comp) | MOR ag counter inactive | m5-HT2A ag conf inactive
CC(C)CC(NS(=O)(=O)OCC(Cl)(Cl)Cl)c1ccccc1 (stereo unspecified)	HTR2A ag 19.5 (no result: TLR4 MyD88 comp) | MOR ag counter 0.9 | m5-HT2A ag conf inactive
Cc1cccc(S(=O)(=O)NCCc2cn3ccccc3n2)c1	none
COc1ccc(S(=O)(=O)N(C)CC(=O)NCc2ccco2)cc1Cl	none (no result: TLR4 MyD88 comp)
O=C(O)CSc1c(-c2cccs2)[nH]c2ccccc12	HTR2A ag 16 | MOR ag counter inactive | m5-HT2A ag conf inactive
CC(=O)OCCn1c(C)[n+](CCOC(C)=O)c2cc(Cl)c(Cl)cc21	none (no result: Rtt109 Vps75)
COc1ccc(NC(=S)N2CCC3CC2c2cc(-c4ccc5c(c4)OCO5)ccc23)c(OC)c1 (stereo unspecified)	none (no result: Rtt109 Vps75, TLR9-MyD88 block, LANA-H2B inh, TLR4 MyD88 comp)
CCC1=C(c2ccc(C)cc2)S(=O)(=O)N=C1N1CCC(C(=O)NCCCN2CCCCC2C)CC1 (stereo unspecified)	none (no result: TLR4 MyD88 comp)
C=CCn1c(=N)n(CC(O)c2ccco2)c2ccccc21 (stereo unspecified)	HTR2A ag 14.7 | MOR ag counter inactive | m5-HT2A ag conf inactive
COc1ccc(C)cc1S(=O)(=O)n1c([N+](=O)[O-])cnc1C	HTR2A ag 15 (no result: TLR4 MyD88 comp) | MOR ag counter inactive | m5-HT2A ag conf inactive
COc1cccc(C(C)NC(=O)c2c(F)cccc2Cl)c1 (stereo unspecified)	none
CC(C)C[C@H]1CN=C(N(C)C)N1CCCCc1ccccc1	HTR2A ag 19.7 (no result: TLR4 MyD88 comp) | MOR ag counter inactive | m5-HT2A ag conf inactive
COc1ccc2[nH]cc(CCNC(=O)C3CC(=O)N(c4ccc(Cl)cc4)C3)c2c1 (stereo unspecified)	HTR2A ag 16 (no result: TLR4 MyD88 comp) | MOR ag counter inactive | m5-HT2A ag conf inactive
CC1CC(C)CN(CCOCCSc2ccccc2)C1 (stereo unspecified)	HTR2A ag 15.6 | MOR ag counter inactive | m5-HT2A ag conf inactive
O=C(Nc1cccc(C(=O)O)c1)/C(=C\c1ccc2c(c1)OCO2)NC(=O)c1ccc(Br)cc1	none
CC(C)C(=O)N1CCCC1(C)C(=O)Nc1ccc(-n2cccc2)cc1 (stereo unspecified)	none (no result: Rtt109 Vps75, TLR9-MyD88 block, LANA-H2B inh, TLR4 MyD88 comp)
O=C(Nc1ccccc1F)N1CCCC1c1cccnc1 (stereo unspecified)	none (no result: TLR4 MyD88 comp)
CN1CCc2cccc3c2[C@H]1Cc1ccc(O)c(O)c1-3	Rtt109 Vps75 100!, HTR2A ag 44 | MOR ag counter inactive | m5-HT2A ag conf 125
O=C(CCN1C(=O)/C(=C/c2ccc(Cl)cc2)SC1=S)NC1C=CS(=O)(=O)C1 (stereo unspecified)	none (no result: TLR4 MyD88 comp)
O=C(C1CCC(CNc2c(N3CCCCC3)c(=O)c2=O)CC1)N1CCCCC1 (stereo unspecified)	HTR2A ag 19 (no result: TLR4 MyD88 comp) | MOR ag counter inactive | m5-HT2A ag conf inactive
c1ccc(Cc2noc(CN3CCCC(CN4CCOCC4)C3)n2)cc1 (stereo unspecified)	HTR2A ag 15 | MOR ag counter inactive | m5-HT2A ag conf inactive
C=CCNC(=O)/C(C#N)=C/c1c(N2CCN(c3cccc(Cl)c3)CC2)nc2c(C)cccn2c1=O	HTR2A ag 19.9 (no result: TLR4 MyD88 comp) | MOR ag counter inactive | m5-HT2A ag conf inactive
CC(C)C[C@H]1CN([C@@H](Cc2ccccc2)CN2CCC[C@H]2CN2C(=O)C(=O)NC[C@@H]2Cc2ccc(O)cc2)C(=O)C(=O)N1CC1CCCCC1	none (no result: Rtt109 Vps75, TLR9-MyD88 block, LANA-H2B inh, TLR4 MyD88 comp)
CN(Cc1ccccc1)S(=O)(=O)c1ccc(OCC(=O)NCc2ccccn2)cc1	HTR2A ag 17.6 (no result: TLR4 MyD88 comp) | MOR ag counter inactive | m5-HT2A ag conf inactive
CC(=O)Nc1ccc(C(=O)N/C(=C\c2ccccc2)C(=O)Nc2cccc(C(=O)O)c2)cc1	none (no result: TLR4 MyD88 comp)
CCC(=O)Nc1cc(OC)cc(OC)c1	none
Cc1ccccc1N1CC(C(=O)N2CCc3ccccc32)CC1=O (stereo unspecified)	HTR2A ag 17.3 (no result: TLR4 MyD88 comp) | MOR ag counter inactive | m5-HT2A ag conf inactive
COc1cccc(-c2nc(NCc3ccccc3)c3ccccc3n2)c1O	none (no result: TLR4 MyD88 comp)
O=C(Nc1ccncc1)c1ccccc1Cl	none (no result: TLR4 MyD88 comp)
CC(C)=CCN1CCN(Cc2c[nH]c3ccccc23)CC1CCO (stereo unspecified)	none (no result: TLR4 MyD88 comp)
CC(=O)Nc1ccc(S(=O)(=O)NCc2nc(-c3ccc(C)cc3)no2)cc1	none (no result: TLR4 MyD88 comp)
Brc1ccc(CN2CCN(c3ccccn3)CC2)s1	HTR2A ag 29.5 | MOR ag counter inactive | m5-HT2A ag conf 98.1
Clc1ccc(CN2CCN(c3ncccn3)CC2)c(Cl)c1	HTR2A ag 16 (no result: TLR4 MyD88 comp) | MOR ag counter inactive | m5-HT2A ag conf 103
COC(=O)C[C@H]1C[C@H]2c3cc(NC(=O)C4CCOCC4)ccc3O[C@H]2[C@@H](CO)O1	none (no result: Rtt109 Vps75, LANA-H2B inh, TLR4 MyD88 comp)
CN1CCC[C@H]1c1cccnc1	HTR2A ag 38.2! (no result: TLR4 MyD88 comp) | MOR ag counter inactive | m5-HT2A ag conf inactive
COc1ccc(OCC2CCNCC2)cc1	none (no result: TLR4 MyD88 comp)
Cc1nnc(SCC(=O)Nc2cc(Cl)ccc2Cl)n1CC1CCCO1 (stereo unspecified)	HTR2A ag 17 (no result: TLR4 MyD88 comp) | MOR ag counter inactive | m5-HT2A ag conf inactive
